From PubChem BioAssay AID587 (National Center for Advancing Translational Sciences (NCATS), 2007) come the findings set out here.

SMILES strings stand for the structures. The campaign covered roughly 59,000 compounds. About 35 (0.06%) were called active. Not shown: some 19% with an inconclusive outcome. Cut-off read from the data, not from the text of the source: active = max dye-equivalent concentration above about 10 nM; inconclusive = between about 1.1 nM and that limit; inactive = weaker than that. This excerpt belongs to a sample that is enriched for actives.

The assay in a line: qHTS Assay for Spectroscopic Profiling in Texas Red Spectral Region. As to conditions: Compound fluorescence, Texas Red channel, 547/618 nm. The text has this:
NIH Molecular Libraries Screening Centers Network [MLSCN] NIH Chemical Genomics Center [NCGC] […] Occasionally, the artifactual effect may originate from the compound#s own spectral or other biophysical properties which generally tend to track its assay concentration. Pre-screening/profiling the library with respect to the compounds# spectral properties should help one exclude false positives early on. While the most informative fluorescent profiling data set is obtained by performing a full excitation and emission scan of each well by using a monochromator-based plate reader, such an approach is practical only on a very limited scale as scanning each well requires long time. An alternative approach, applied here, is to perform plate reader scans using selected excitation and emission wavelength pairs to generate a multidimensional relational database that correlates compound concentration and the respective relative fluorescence intensity at a given wavelength set. A standard curve of Texas Red (TR) present on each plate as six-point concentration series, was used to compute a normalized fluorescence response, termed dye-equivalent concentration, for each compound at each concentration.
NCGC Assay Protocol Summary: Buffer: 100 mM Tris buffer, pH 8.0 Dye standard plate: The wells in columns 1 through 4 of a Kalypsys polypropylene 1536-well compound plate were filled with standard solutions of fluorophore corresponding to the spectral region of interest. Solutions of TR were placed in the following wells: U1, V1: 3 mM, U2, V2: 300 uM, U3, V3: 30 uM, U4, V4: zero (DMSO), W1, X1: 3 uM, W2, X2: 900 nM, W3, X3: 300 nM, W4, X4: zero (DMSO). Assay Steps: Six uL of buffer were dispensed to 1536-well Greiner black plates. Compounds and dye standards (23 nL) were transferred via Kalypsys PinTool. The plates were incubated for 15 min at room temperature, and then read on ViewLux (Perkin-Elmer) High-throughput CCD imager using 547 nm and 618 nm excitation and emission filter set. Keywords: NIH Roadmap, MLSCN, MLI, MLSMR, qHTS, NCGC, Texas Red, Fluorescent Profiling.
For orientation: Quantitative high-throughput screening tests each substance at several concentrations.
Regarding `CSc1ccc(-c2c(C#N)c(N)nc3c2c(C)nn3-c2ccccc2)cc1`, the max dye-equivalent concentration result was “inactive”.

Take `CC(C)NC(=O)N1CC[C@@]2(CCCN(C(=O)c3ccco3)C2)C1`: the max dye-equivalent concentration entry was “inactive”.

As to `COc1ccc(-c2nc3cnc(Oc4ccccc4)nc3n(Cc3cccs3)c2=O)cc1`, the max dye-equivalent concentration result was “inactive”.

In the case of `O=C(O)CCC(=O)N(Cc1ccco1)c1nc(-c2ccccc2)cs1`, the max dye-equivalent concentration entry was “inactive”.

Turning to `CCOC(=O)CSc1nc2sc3c(c2c(=O)[nH]1)CC(C)(C)OC3`, the max dye-equivalent concentration result is “inactive”.

For the compound `CCC[C@H]1C(=O)N2C(N(C)C)=Nc3ccc(C)cc3N2C1=O`, the max dye-equivalent concentration result was “inactive”.

As for `CCN(CC)C(=O)N1CCN(C(=O)c2ccc(C)cn2)CC1`, the max dye-equivalent concentration entry was “inactive”.

Turning to `CC1(C)S[C@@H]2[C@@H](NC(=O)[C@@H](N)c3ccccc3)C(=O)N2[C@H]1C(=O)O`, the max dye-equivalent concentration entry is “inactive”.

Consider `Cc1noc(C)c1-c1nc(Nc2ccccc2)c2ccccc2n1`, for which the max dye-equivalent concentration result was “inactive”.

For the compound `CCc1ccccc1NC(=O)CSc1nnc([C@@H](NC(=O)OC(C)(C)C)C(C)C)o1`, the max dye-equivalent concentration result was “inactive”.

As for `O=C(Cn1nnc(-c2ccccc2)n1)NCc1ccccc1`, the max dye-equivalent concentration result was “inactive”.

Turning to `CCNc1ncc2ncc(=O)n(CCc3ccccc3)c2n1`, the max dye-equivalent concentration entry was “inactive”.

As to `COC(=O)c1ccccc1NC(=O)CSc1ccccn1`, the max dye-equivalent concentration result is “inactive”.

Regarding `CCOCC(=O)Nc1cc(OC)c(Cl)cc1OC`, the max dye-equivalent concentration result is “inactive”.

As for `CC(C)C(C(=O)NC1CCCCC1)N(CC1CCCO1)C(=O)CNS(=O)(=O)c1ccc(F)cc1` (stereo not drawn), the max dye-equivalent concentration entry was “inactive”.

Consider `CN(C)c1cc(N)c2ccccc2n1` (tested in a mixture with another compound), for which the max dye-equivalent concentration entry is “inactive”.

For `Cn1c(=O)c2c(n(Cc3ccccc3)c1=O)NC(=O)C2CC(=O)N1CCc2ccccc2C1` (stereo not drawn), the max dye-equivalent concentration result is “inactive”.

`CCCC(=O)N1c2ccc(-c3csc(N)n3)cc2CC1C` (stereo not drawn): the max dye-equivalent concentration result is “inactive”.

As for `CCN(CC(=O)NC(C)C)C(=O)CCNC(=O)c1ccc(Cl)cc1`, the max dye-equivalent concentration result is “inactive”.

Turning to `N#Cc1cccc(-c2nc3cnc(N4CCNCC4)nc3n(C3CC3)c2=O)c1`, the max dye-equivalent concentration entry is “inactive”.

Regarding `CCOCCOC(=O)C1=C(C)N(C)C(=O)NC1c1ccccc1F` (stereo not drawn), the max dye-equivalent concentration result was “inactive”.

On to `Cc1c(S(=O)(=O)O)ccc(N=Nc2c(O)c(C(=O)O)cc3ccccc23)c1Cl`, for which the max dye-equivalent concentration entry is “inactive”.

As for `CCNc1nc(NCC)nc(N(C)n2cnnc2)n1`, the max dye-equivalent concentration result is “inactive”.
